The list is not random: actives were taken first. Their share in the collection is about 2.1%.
KLF5 inhibitor: KLF5 expression inhibitors, primary screen, DLD-1 cells, luminescence. DLD-1 KLF5 promoter-luciferase reporter. inhibition, % at 5 µM. 290,000 compounds, 0.23% hits;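 active = inhibition above a per-plate limit of that plate's mean compound inhibition plus 3 SD, cut at about 60% in these data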;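 also: 0% = DMSO wells and 100% = LY294002 at 200 µM; higher means less KLF5 promoter-driven luciferase light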
aSyn UTR inh: MLPCN primary screen, SNCA 5' untranslated region; AID 1813, 2009; 300,000 compounds, 0.82% hits; alpha-synuclein 5'UTR reporter, inhibitor activity; inhibition, % (tested at 7.5 µM); in the data active = inhibition above about 60%;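 also: H4 neuroglioblastoma cells stably carrying SNCA 5'UTR luciferase fusion; 0% = DMSO wells and 100% = positive control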
BaF3 tox: parental Ba/F3 cell viability inhibition, counter-screen for JAK2V617F inhibitor project, murine pro-B, CellTiter-Glo luminescence. CellTiter-Glo ATP luminescence. inhibition, % at 5.6 µM. 220,000 compounds, 1.1% hits. AID 1486, 2009;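 active = inhibition above a per-campaign cutoff, the mean inhibition of all tested compounds plus 3 SD, cut at about 27% in these data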;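 also: 0% = DMSO wells and 100% = JAK Inhibitor I control wells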
Ba/F3 V617F tox: reduced viability of JAK2V617F-dependent Ba/F3 cells, primary screen, JAK2V617F inhibitor project, cell-based, Ba/F3 EpoR-JAK2V617F, luminescence. ATP luminescence. inhibition, % at 5.6 µM. 220,000 compounds, 1.1% hits. AID 1446, 2008;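 active = inhibition above the campaign mean plus 3 SD over all tested compounds, cut at about 24% in these data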;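 also: cytokine-independent growth of Ba/F3 cells driven by EpoR plus mutant JAK2; 0% = DMSO-treated cells and 100% = JAK inhibitor I control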
APP transl inh: inhibitors of APP translation via 5'UTR reporter, primary screen, APP 5'UTR luciferase, SH-SY5Y cells | inhibition, % at 2 µM | 190,000 compounds, 0.82% hits | SH-SY5Y APP 5'UTR-luciferase reporter, luminescence;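 active = inhibition above a set limit, derived from the sample mean plus 3 SD, cut at about 45% in these data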
IEC-6 tox: cytotoxicity in IEC-6 intestinal epithelial cells, primary screen, cytotoxicity control for KLF5 inhibitor project, cell-based, luminescence | IEC-6 cytotoxicity, luminescence viability | inhibition, % at 5 µM | 290,000 compounds, 0.78% hits | AID 1825, 2009; in the data active = inhibition above about 22%;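 also: 0% = plate median of test compound wells and 100% = cytotoxic reference compound wells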
Active calls of the source: *; . = no result given.

SMILES	KLF5 inhibitor	aSyn UTR inh	BaF3 tox	Ba/F3 V617F tox	APP transl inh	IEC-6 tox
CCOc1ccc(-c2nnc(SCC(=O)Nc3ccc4c(c3)c3ccccc3n4CC)n2N)cc1	-2	84*	0	3	13	9
COc1cccc(/C=C2\Oc3ccc(O)cc3C2=O)c1O	-42	83*	.	.	.	6
Cc1cc(C)c(/C=N/NC(=O)c2nnn(-c3nonc3N)c2CN2CCC(C)CC2)c(C)c1	-6	1	.	.	.	-5
Cc1c(C(=O)N/N=C/c2ccc(N(C)C)cc2)[nH]c2ccc(Cl)cc12	-21	73*	1	0	90*	14
N#Cc1cnn2c1nc(N1CCCCC1)c1ccccc12	7	64*	8	-1	-4	2
COc1ccc(/C=C/c2cc(C(=O)O)c3ccccc3n2)cc1	3	81*	3	-1	.	-4
Cc1ccc(C)c(NC(=S)NC(NC(=O)Cc2cccc3ccccc23)C(Cl)(Cl)Cl)c1 (stereo unspecified)	-12	112*	3	-4	-13	8
Cn1c(NCc2ccccc2Cl)nc2ccccc21	.	-164	.	.	.	.
C=CCNc1nc2c(c(=O)n(C)c(=O)n2C)n1CCCCCC	-37	-28	55*	40*	16	6
Cc1ccc(CNC(=O)c2ccc(N3CCCC3=O)cc2)cc1	12	-21	4	-5	2	0
O=C(Nc1ccc(N2CCOCC2)cc1)c1ccc(Br)o1	-87	-40	.	.	.	-3
O=C(c1cccc(NC2=NC3CS(=O)(=O)CC3S2)c1)N1CCN(c2cccc(Cl)c2)CC1 (stereo unspecified)	-3	-11	.	.	.	2
C/C(=N\OCC(=O)Nc1ccc(F)c(F)c1F)c1cc2ccccc2o1	5	-7	6	-1	-7	-5
Cc1cccn2c(=O)c3cc(C(=O)NCc4ccco4)c(=N)n(CCc4ccccc4)c3nc12	-16	.	-4	1	.	-12
Cc1c(C#N)c(NC(=O)CCl)n(Cc2ccc(F)cc2)c1C	11	-25	-1	16	-12	6
COc1ccc(C2=NCN(c3ccc(C)cc3)C(=S)N2)cc1	-121	-138	5	-1	-54	6
Cc1ccc(Cn2c(O)c(N=NC(=S)Nc3ccccc3F)c3ccccc32)cc1	-22	71*	2	-3	22	-4
Cc1ccc(N(CCC#N)C(=O)COC(=O)C2CCN(S(=O)(=O)c3ccc4c(c3)OCCO4)CC2)cc1	.	-2	.	.	.	.
CCOC(=O)c1c(NC(=O)COc2ccccc2F)sc2c1CC(C)(C)NC2(C)C	.	20	.	.	.	.
CC1=CC(=C2C(=O)c3ccccc3C2=O)C=C(C)O1	-40	-129	3	-1	-11	-1
Cc1ccc(-n2c(N)c(C(=O)Nc3c(C)n(C)n(-c4ccccc4)c3=O)c3nc4ccccc4nc32)cc1C	-8	74*	2	-2	-7	10
COc1ccc(/C=N/Nc2cc(C)nc(-n3nc(C)cc3C)n2)cc1	4	6	5	1	-5	6
CC(C)(C)C(=O)Nc1ccc(C(=O)NCc2cccnc2)cc1	-6	-25	6	5	5	1
CSc1ccc(/C=C(\NC(=O)c2ccc(C)cc2)C(=O)NN)cc1	-16	7	57*	13	.	-4
C/C(=N\NC(=O)c1nn(C)c(C)c1Br)c1ccc(NC(=O)C2CCCC2)cc1	-118	.	.	.	.	4
SMILES	KLF5 inhibitor	aSyn UTR inh	BaF3 tox	Ba/F3 V617F tox	APP transl inh	IEC-6 tox
COc1cc(-c2onc3ccc(Br)cc23)cc(OC)c1OC	-13	66*	79*	69*	73*	2
Cc1ccc(-n2ncc3c2CCCC3NC(=O)c2ccoc2)cc1C (stereo unspecified)	-26	10	.	.	.	-7
Cc1cccc(C)c1NC1=NC2(CCCCC2)N=C(N)N1	-17	-17	76*	-5	1	-2
Cc1ccc(/C=C2\SC(=S)N(CCCC(=O)Nc3cccnc3)C2=O)cc1	57	79*	.	.	.	-3
N#C/C(=C/c1ccc(N2CCOCC2)o1)c1ccc(Cl)cc1	-9	-286	56*	47*	-10	-3
CN(C)c1ccc(/C=C/c2nc3ccccc3s2)cc1	53	81*	1	1	-14	0
Nc1ccccc1-c1nc2ccccc2[nH]c1=O	-14	-141	.	.	.	5
CCOc1ccc(OCc2ccc(C(=O)N/N=C(\C)c3ccccn3)cc2)cc1	-118	64*	8	5	78*	-2
Cc1cccc(C(=O)Nc2ccc(NC(=O)CN3CCOCC3)cc2)c1	-11	3	.	.	.	0
CCc1nc(C)cn1S(=O)(=O)c1ccc([N+](=O)[O-])cc1	-29	26	4	-1	0	1
O=C(N/N=C\c1c(O)ccc2ccccc12)c1ccc(Cn2cccn2)o1	15	92*	7	10	63*	7
Cc1ccccc1Cn1c(O)c(N=NC(=S)Nc2ccccc2F)c2ccccc21	-7	73*	2	3	15	-4
Cc1cc2nc(N=C(N)N)nc(C)c2cc1C	21	.	65*	73*	-47	15
COc1ccc(/C=N/n2cnn(Cc3ccccc3Cl)c2=S)cc1	-22	14	2	-2	80*	-4
O=C(/C=C/c1cccnc1)c1cc(F)ccc1O	-12	-42	5	-2	.	8
CCC/C=N/NC(=O)c1[nH]c2c([N+](=O)[O-])cccc2c1C	7	21	2	-5	89*	9
Cn1ccc(C(=O)NC(=S)N2CCSCC2)n1	-14	-6	-3	1	.	2
CSc1ccc(/C=C(/NC(=O)c2ccc(C)cc2)C(=O)Nc2cccc(C)c2)cc1	-20	22	3	2	-20	-1
CCn1c(C)[n+](CC(O)COCC2CC=CCC2)c2ccccc21 (stereo unspecified)	-16	-23	41*	27*	4	-3
CCCCCCN1C=CC(=C2C(=O)c3ccccc3C2=O)C=C1	-92	107*	11	5	-48	5
CC1CC(C)CN(S(=O)(=O)c2ccc(C(=O)NCCCn3ccnc3)cc2)C1 (stereo unspecified)	6	98*	4	6	73*	4
O=[N+]([O-])c1ccc(N2CCN(C(=S)Nc3cccc(F)c3)CC2)cc1	-6	20	32*	28*	-1	4
CCOC(=O)C1CCN(C(=O)c2c(C)oc3c2C(=O)c2ccccc2C3=O)CC1	5	72*	6	-2	31	-2
CCN(CC)S(=O)(=O)c1ccc2c(c1)C(=NO)c1cc(S(=O)(=O)N(CC)CC)ccc1-2	2	115*	16	12	-10	7
CC1C(=O)C(C)C(c2ccc(Cl)cc2)NC1c1ccc(Cl)cc1 (stereo unspecified)	.	68*	.	.	.	.
Cc1occc1C(=O)N/N=C/c1ccc(OCc2ccccc2)cc1	-107	-138	0	0	.	-10

Source: PubChem
